# Experimental data: ChEMBL document CHEMBL1961873, “Compounds: GSK PKIS; Assays: Nanosyn kinase panel” (2012)
# Where “and” joins values, the source holds several entries; their conditions need not be identical. Identical values can stand only once.
# Target: Tyrosine-protein kinase JAK2 (Homo sapiens) (UniProt O60674);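 further: mean JAK2 inhibition from the GSK PKIS screen, compounds tested at 1 µM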
# Conditions: at 1 µM
# Chain of Tyrosine-protein kinase JAK2 (Homo sapiens) (O60674 whole entry): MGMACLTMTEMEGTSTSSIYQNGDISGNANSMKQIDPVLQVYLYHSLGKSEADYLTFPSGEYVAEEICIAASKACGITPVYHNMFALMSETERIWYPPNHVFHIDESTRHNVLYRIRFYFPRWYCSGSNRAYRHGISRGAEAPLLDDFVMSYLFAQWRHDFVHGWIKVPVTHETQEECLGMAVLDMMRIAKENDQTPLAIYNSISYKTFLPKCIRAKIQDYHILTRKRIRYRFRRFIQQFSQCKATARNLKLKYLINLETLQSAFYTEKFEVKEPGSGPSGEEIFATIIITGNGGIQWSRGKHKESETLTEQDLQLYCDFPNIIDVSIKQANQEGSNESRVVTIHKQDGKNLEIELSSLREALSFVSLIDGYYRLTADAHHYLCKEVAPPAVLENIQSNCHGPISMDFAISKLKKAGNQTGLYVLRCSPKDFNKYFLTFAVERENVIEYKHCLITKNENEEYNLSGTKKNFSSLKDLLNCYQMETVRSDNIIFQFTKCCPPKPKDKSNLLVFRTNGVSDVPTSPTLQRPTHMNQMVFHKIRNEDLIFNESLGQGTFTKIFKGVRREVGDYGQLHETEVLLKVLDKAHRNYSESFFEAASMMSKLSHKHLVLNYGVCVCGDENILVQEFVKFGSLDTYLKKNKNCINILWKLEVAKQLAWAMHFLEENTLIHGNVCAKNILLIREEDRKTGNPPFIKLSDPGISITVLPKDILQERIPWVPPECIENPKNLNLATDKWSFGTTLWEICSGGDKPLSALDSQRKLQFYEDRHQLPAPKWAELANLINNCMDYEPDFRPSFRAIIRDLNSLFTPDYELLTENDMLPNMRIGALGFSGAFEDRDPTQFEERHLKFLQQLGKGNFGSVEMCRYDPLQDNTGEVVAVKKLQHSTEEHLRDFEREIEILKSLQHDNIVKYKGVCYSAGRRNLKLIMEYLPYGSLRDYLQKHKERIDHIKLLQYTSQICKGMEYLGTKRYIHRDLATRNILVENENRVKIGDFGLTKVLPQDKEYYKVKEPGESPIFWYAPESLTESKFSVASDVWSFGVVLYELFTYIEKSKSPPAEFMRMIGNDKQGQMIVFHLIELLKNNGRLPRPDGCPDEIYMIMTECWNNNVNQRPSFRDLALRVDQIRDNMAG
row,Structure (SMILES),inhibition
1,N#Cc1ccc2c(-c3ccnc(NC4CC4)n3)c(-c3ccc(F)cc3)nn2c1,-0.42%
2,CNC(=O)c1ncccc1Nc1nc(Nc2cc3c(cc2OC)CCCN3C(=O)CN(C)C)nc2[nH]ccc12,1.63%
3,CC1(C)CC(n2cnc(-c3ccc(F)cc3)c2-c2ccnc(N)n2)CC(C)(C)N1,-0.41%
4,COc1ccc2ncn(-c3cc(O[C@H](C)c4ccccc4C(F)(F)F)c(C(N)=O)s3)c2c1,-1.12%
5,CC(C)c1ccc(-c2cc(-c3c[nH]nc3-c3ccccn3)ccn2)cc1,0.23%
6,CN1CCN(Cc2ccc(-c3cc4ncnc(Nc5ccc(OCc6cccc(F)c6)c(Cl)c5)c4s3)o2)CC1,0.57% and 0.86%
7,NS(=O)(=O)c1ccc(N/N=C2\C(=O)Nc3cccc(CCc4ccncc4)c32)cc1,1.19%
8,N#Cc1cccc(Nc2ncc(-c3ccccc3)o2)c1,0.35%
9,CNC(=O)c1cncc(/C=C/c2ccccc2C)c1,1.45%
10,Nc1ncnc2occ(-c3ccc(NC(=O)Nc4cc(C(F)(F)F)ccc4F)cc3)c12,18.8% and 7.54%
11,Cc1cc(O)cc(C)c1/C=C/c1cncc(C(=O)OC(C)(C)C)c1,3.69%
12,COc1ccc(-c2nn3ncccc3c2-c2ccnc(Nc3ccc(F)c(F)c3)n2)cc1,1.18%
13,O=C(Nc1n[nH]c2nnc(-c3cccnc3)cc12)C1CC1,0.3%
14,c1ccc(-c2n[nH]cc2-c2ccnc(-c3ccc(OCCn4ccnc4)cc3)c2)nc1,3.12%
15,CS(=O)(=O)Nc1ccc(-c2cc(-c3ccccc3)cc(C(N)=O)c2N)cc1,3.86%
16,OCCCNc1nccc(-c2c(-c3ccc(F)cc3)nn3cc(C(F)(F)F)ccc23)n1,0.99%

# Target: T1, Tyrosine-protein kinase JAK3 (Homo sapiens) (UniProt P52333);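 further: values reported are mean percent inhibition of JAK3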
# T1 sequence (whole entry): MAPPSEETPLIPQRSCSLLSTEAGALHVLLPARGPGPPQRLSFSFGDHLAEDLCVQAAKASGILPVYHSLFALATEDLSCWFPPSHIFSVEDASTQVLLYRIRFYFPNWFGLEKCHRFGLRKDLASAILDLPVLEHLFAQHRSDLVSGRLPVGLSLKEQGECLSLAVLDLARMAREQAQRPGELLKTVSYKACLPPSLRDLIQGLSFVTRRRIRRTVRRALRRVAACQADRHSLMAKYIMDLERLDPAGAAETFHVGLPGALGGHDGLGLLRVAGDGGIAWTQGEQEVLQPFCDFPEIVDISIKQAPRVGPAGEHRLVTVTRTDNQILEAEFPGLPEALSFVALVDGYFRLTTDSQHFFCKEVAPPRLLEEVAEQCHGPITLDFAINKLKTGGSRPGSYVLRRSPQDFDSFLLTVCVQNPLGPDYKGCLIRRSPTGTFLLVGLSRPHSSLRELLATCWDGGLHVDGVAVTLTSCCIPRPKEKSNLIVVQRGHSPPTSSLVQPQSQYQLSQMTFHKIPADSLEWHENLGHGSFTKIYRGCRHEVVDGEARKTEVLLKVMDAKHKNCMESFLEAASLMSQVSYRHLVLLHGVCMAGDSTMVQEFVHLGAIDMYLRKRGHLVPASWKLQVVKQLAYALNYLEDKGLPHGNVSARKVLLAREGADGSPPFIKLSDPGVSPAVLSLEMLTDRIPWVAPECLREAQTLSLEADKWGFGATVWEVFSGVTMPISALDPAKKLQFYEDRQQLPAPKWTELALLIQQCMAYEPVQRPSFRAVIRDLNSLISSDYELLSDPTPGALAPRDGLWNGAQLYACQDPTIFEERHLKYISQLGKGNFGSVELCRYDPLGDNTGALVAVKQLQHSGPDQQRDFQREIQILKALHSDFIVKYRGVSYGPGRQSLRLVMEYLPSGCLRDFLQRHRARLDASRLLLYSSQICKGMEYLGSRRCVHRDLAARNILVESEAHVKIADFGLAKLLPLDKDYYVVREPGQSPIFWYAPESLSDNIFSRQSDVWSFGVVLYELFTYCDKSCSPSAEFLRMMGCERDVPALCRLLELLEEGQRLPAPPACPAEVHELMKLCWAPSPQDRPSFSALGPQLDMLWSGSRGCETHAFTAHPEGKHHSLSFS
# Conditions: at 0.1 µM
row,Structure (SMILES),inhibition
1,O=C(O[C@H]1CN[C@H](C#Cc2cc3ncnc(Nc4ccc5c(cnn5Cc5ccccc5)c4)c3s2)C1)N1CCOCC1,-0.78%
2,COc1ccc(Nc2ncc(-c3ccccc3)o2)cc1OC,0.88%
3,COc1cc(N2CCN(C(C)C)CC2)ccc1Nc1nc(Nc2cccc(F)c2C(=O)O)c2cc[nH]c2n1,-1.39%
4,COc1ccccc1-c1cc(/C=C2\C(=O)Nc3ncc(Br)cc32)cc(Br)c1O,-0.19%
5,FC(F)(F)CNc1nccc(-c2cnn3ncccc23)n1,-1.54%
6,CN1CCC(n2cnc(-c3ccc(F)cc3)c2-c2ccnc(NCCO)n2)CC1,-2.19%
7,CS(=O)(=O)CCNCc1ccc(-c2ccc3ncnc(Nc4ccc(OCc5cccc(C(F)(F)F)c5)cc4)c3c2)o1,-1.49%
8,COc1c(C(N)=O)cc(-c2ccc(Cl)cc2)cc1-c1ccc(S(N)(=O)=O)cc1,0.08%
9,Cc1nnc(-c2cccc(-c3ccc(C(=O)NCC4CC4)cc3)c2)o1,-1.21%
10,O=C(O[C@H]1CN[C@H](C#Cc2cc3ncnc(Nc4ccc5c(ccn5Cc5cc(F)ccc5F)c4)c3s2)C1)N1CCOCC1,-1.37%
11,CS(=O)(=O)Nc1ccc(-c2ccc3c(NC(=O)C4CC4)n[nH]c3c2)cc1,-0.85%
12,CN1CCC(C(=O)Nc2n[nH]c3nc(-c4ccc(O)cc4)c(Br)cc23)CC1,-3.69% and -1.35%
13,O=C(O[C@H]1CN[C@H](C#Cc2cc3ncnc(Nc4ccc(OCc5cccc(F)c5)c(Cl)c4)c3s2)C1)N1CCOCC1,-0.56%
14,CCCNc1cccc(-n2ncc3c(N/N=C/c4ccncc4)ncnc32)c1,-1.09%
15,COc1cccc(Nc2nccc(-c3cnn4ncccc34)n2)c1,2.03%
16,N#Cc1ccc2c(-c3ccnc(NC4CC4)n3)c(-c3ccc(F)cc3)nn2c1,-1.62%

row,Structure (SMILES),inhibition
1,CNC(=O)c1ncccc1Nc1nc(Nc2cc3c(cc2OC)CCCN3C(=O)CN(C)C)nc2[nH]ccc12,2.81%
2,CC1(C)CC(n2cnc(-c3ccc(F)cc3)c2-c2ccnc(N)n2)CC(C)(C)N1,-0.01%
3,COc1ccc2ncn(-c3cc(O[C@H](C)c4ccccc4C(F)(F)F)c(C(N)=O)s3)c2c1,0.5%
4,CC(C)c1ccc(-c2cc(-c3c[nH]nc3-c3ccccn3)ccn2)cc1,0.23%
5,CN1CCN(Cc2ccc(-c3cc4ncnc(Nc5ccc(OCc6cccc(F)c6)c(Cl)c5)c4s3)o2)CC1,-2.47% and -0.74%
6,NS(=O)(=O)c1ccc(N/N=C2\C(=O)Nc3cccc(CCc4ccncc4)c32)cc1,0.74%
7,N#Cc1cccc(Nc2ncc(-c3ccccc3)o2)c1,-1.06%
8,CNC(=O)c1cncc(/C=C/c2ccccc2C)c1,-0.66%
9,Nc1ncnc2occ(-c3ccc(NC(=O)Nc4cc(C(F)(F)F)ccc4F)cc3)c12,-0.84% and 0.28%
10,Cc1cc(O)cc(C)c1/C=C/c1cncc(C(=O)OC(C)(C)C)c1,0.72%
11,COc1ccc(-c2nn3ncccc3c2-c2ccnc(Nc3ccc(F)c(F)c3)n2)cc1,-1.36%
12,O=C(Nc1n[nH]c2nnc(-c3cccnc3)cc12)C1CC1,-0.15%
13,c1ccc(-c2n[nH]cc2-c2ccnc(-c3ccc(OCCn4ccnc4)cc3)c2)nc1,-0.46%
14,CS(=O)(=O)Nc1ccc(-c2cc(-c3ccccc3)cc(C(N)=O)c2N)cc1,-0.01%
15,OCCCNc1nccc(-c2c(-c3ccc(F)cc3)nn3cc(C(F)(F)F)ccc23)n1,0.08%
